PubChem BioAssay (EPA / NIEHS)
Records with an inconclusive call do not appear. The source made the active and inactive calls. How the source made its calls: active means hit-call score of the fitted dose curve at least 0.9, where 1 is the maximum; inconclusive means response in the unintended direction; inactive means score below 0.9.

Molecular target: Estrogen receptor (Homo sapiens) (UniProt P03372)
Assay: ATG_ERa_TRANS: Attagene TRANS-FACTORIAL HepG2 Assay for human Estrogen Receptor alpha (ERa) (AID 2282970)
Details: HepG2 Attagene TRANS ERa GAL4 reporter, mRNA
Description: ATG_TRANS is a cell-based, multiplexed-readout assay that uses HepG2, a human liver cell line, with measurements taken at 24 hours after chemical dosing in a 24-well plate.ATG_ERa_TRANS is one of 30 assay component(s) measured or calculated from the ATG_TRANS assay. It is designed to make measurements of mRNA induction, a form of inducible reporter, as detected with fluorescence intensity signals by Reverse transcription polymerase chain reaction (RT-PCR) and Capillary electrophoresis technology.Data from the assay component ATG_ERa_TRANS was analyzed into 1 assay endpoint. This assay endpoint, ATG_ERa_TRANS, was analyzed in the positive analysis fitting direction relative to DMSO as the negative control and baseline of activity. Using a type of inducible reporter, measures of mRNA for gain-of-signal activity can be used to understand the reporter gene at the transcription factor-level as they relate to the gene ESR1. Furthermore, this assay endpoint can be referred to as a primary readout, because this assay has produced multiple assay endpoints where this one serves a reporter gene function. To generalize the intended target to other relatable targets, this assay endpoint is annotated to the nuclear receptor intended target family, where the subfamily is steroidal.
Human liver HepG2 cells are transiently transfected with multiple reporter transcription units (MRTUs) in 6-well plates using FuGene 6 reagent (Roche; 3 ml FuGene/1 mg DNA). The MRTU constructs are regulated by a cis-regulating element (promoter). […] A major difference between the CIS and TRANS system is that in CIS activities of endogenous TFs are measured, whereas the TRANS assay evaluates changes in activities of exogenous, chimeric NR-Gal4 proteins. […] At the end of 24 hour incubation, total RNA was isolated using TriZol reagent (Invitrogen). The isolated RNA is then reverse-transcribed using oligo(dT) primer and Mo-MLV reverse transcriptase (Invitrogen) with DNAse I (Ambion) treatment for 30 min. The one-tenth of the produced cDNA was amplified by PCR using Taq DNA polymerase (Invitrogen) and two reporter sequence-specific primers. The PCR products were fluorescently labeled by primer extension with 6-arboxyfluorescein (6-FAM) 5'-labeled reporter sequence-specific primer (2 min at 95 C, 20 s at 68 C and 10 min at 72 C) and these products were digested with 5U of HpaI (New England Biolabs) for 2h at 37 C. […] The raw capillary electrophoresis data was processed using Attagraph software (Attagene).

Sequence of Estrogen receptor (Homo sapiens) (P03372 whole entry, looked up): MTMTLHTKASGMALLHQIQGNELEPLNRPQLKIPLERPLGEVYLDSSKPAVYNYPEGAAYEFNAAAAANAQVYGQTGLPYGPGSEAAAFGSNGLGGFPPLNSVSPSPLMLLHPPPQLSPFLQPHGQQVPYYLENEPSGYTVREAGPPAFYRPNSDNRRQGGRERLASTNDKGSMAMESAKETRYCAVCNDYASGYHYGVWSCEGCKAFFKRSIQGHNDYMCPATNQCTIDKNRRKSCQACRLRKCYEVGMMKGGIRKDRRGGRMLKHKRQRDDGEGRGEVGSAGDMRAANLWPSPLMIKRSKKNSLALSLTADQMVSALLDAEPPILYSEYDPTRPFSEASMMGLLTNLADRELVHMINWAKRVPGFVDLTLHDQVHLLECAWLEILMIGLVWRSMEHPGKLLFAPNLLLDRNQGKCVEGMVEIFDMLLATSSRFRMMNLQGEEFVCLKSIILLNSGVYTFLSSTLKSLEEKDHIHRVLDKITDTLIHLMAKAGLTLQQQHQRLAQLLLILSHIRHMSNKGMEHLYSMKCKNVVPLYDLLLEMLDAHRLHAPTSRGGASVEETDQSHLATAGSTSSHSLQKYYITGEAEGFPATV

Compound	outcome	AC50
CC(CC=O)CCCC(C)(C)O (stereo not given)	inactive	–
CCN(CCC#N)c1ccc(N=Nc2c(Cl)cc([N+](=O)[O-])cc2Cl)cc1	–	4.92 µM (active)
C=C(C)[C@H]1CC=C(C)CC1	inactive	–
CC(=O)NS(=O)(=O)c1ccc(N)cc1	inactive	–
COC(=O)c1ccc2cc(C(=O)OC)ccc2c1	inactive	–
O=[N+]([O-])c1ccc(CO)cc1	inactive	–
O=c1cc(-c2ccccc2)oc2ccccc12	–	4.97 µM (active)
OC1CCCCCCCCCCC1	–	10.6 µM (active)
CCCCCCCCCCCCCCCC(=O)OCC	inactive	–
c1ccc2c(c1)ccc1ncccc12	inactive	–
Cc1cccc(N(C)C(=S)Oc2ccc3ccccc3c2)c1	–	3.78 µM (active)
c1ccc(-c2ccccn2)nc1	inactive	–
COc1ccc([C@@H]2CC(=O)c3c(O)cc(O[C@@H]4O[C@H](CO[C@@H]5O[C@@H](C)[C@H](O)[C@@H](O)[C@H]5O)[C@@H](O)[C@H](O)[C@H]4O)cc3O2)cc1OC	inactive	–
C=CC(=O)OCC(Br)CBr (stereo not given)	–	100 µM (active)
C=C1[C@H]2CC[C@@H]3[C@H]2C(C)(C)CCC[C@]13C	–	18.9 µM (active)
CCOC(=O)CC	inactive	–
CCCCCCCCCCC=CC#N	–	73.1 µM (active)
CCCCC/C=C\CCC=O	inactive	–
CCC(Cc1ccccc1)(C(=O)c1ccc(N2CCOCC2)cc1)N(C)C (stereo not given)	–	1.03 µM (active)
CC(=O)OC1C2(C)CCC(C2)C1(C)C (stereo not given)	inactive	–

Compound	outcome	AC50
O=CN1CCCCC1	inactive	–
CCC(C)(C)C1CCCCC1OC(C)=O (stereo not given)	inactive	–
O=C(O)CCCCCCCCCC(=O)O	–	22.7 µM (active)
CN(C)c1ccc(N=Nc2ccccc2C(=O)O)cc1	inactive	–
CCCCCCOc1cc(C)c(O)c(C)c1C	inactive	–
C=CCOCC(O)CCl (stereo not given)	inactive	–
O=C(c1ccccc1)c1ccc(O)c(O)c1O	–	27.3 µM (active)
CCCCCCCC/C=C\CCCCCCCC(=O)OCCO	inactive	–
CC(=O)OCc1ccco1	inactive	–
C[C@]12CCC(=O)C=C1CC[C@@H]1[C@@H]2C(=O)C[C@@]2(C)[C@H]1CC[C@]2(O)C(=O)CO	inactive	–
Nc1ccc(N=Nc2ccccc2)c(N)n1	–	27.8 µM (active)
CCOC(=O)c1ccc(N(C)C)cc1	inactive	–
NC(=O)c1ccccc1O	inactive	–
O=C1CCCCCCCCCCCCCCCO1	inactive	–
CC(C)c1ccc(C=O)cc1	inactive	–
N#[N+]c1ccc2c(S(=O)(=O)[O-])cccc2c1O	inactive	–
O=c1[nH]c(=O)c2[nH]c(=O)[nH]c2[nH]1	inactive	–
CN(C)c1ccc(C(=N)c2ccc(N(C)C)cc2)cc1	inactive	–
CC=CC(=O)N(CC)c1ccccc1C	inactive	–
Nc1cccc(C(F)(F)F)c1	inactive	–
